From PubChem BioAssay AID1159580 (chemical genetic matrix, 2015)
Out of some 5,500 compounds screened, about 2,000 (36%) were called active. Not shown: some 18% with an inconclusive outcome. No stated cut-off is given here; in the data, active means normalized growth mostly below about 0.91 (no sharp cut-off); inconclusive means no clear call, values can overlap the other calls; inactive means mostly above about 0.92. The list shows a part of the results.

Test: chemical genetic growth profiling, strain panel (AID 1159580);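 further: tested at 20 µM; growth read once vehicle control cultures reached saturation at 30 °C; 1 = growth at the plate median or of vehicle wells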
Conditions: S. cerevisiae deletion strains, growth OD
[1] = locus YBR021W, strain FUR4, stronger effect = lower value
[2] = locus YBR229C, strain ROT2, stronger effect = lower value
[3] = locus YCL029C, strain bik1, stronger effect = lower value
[4] = locus YDL035C, strain GPR1, stronger effect = lower value
[5] = locus YDL074C, strain BRE1, stronger effect = lower value
[6] = locus YDL101C, strain DUN1, stronger effect = lower value
[7] = locus YDL134C, strain PPH21, stronger effect = lower value
[8] = locus YDL185W, strain tfp1, stronger effect = lower value
[9] = locus YDL192W, strain arf1, stronger effect = lower value
[10] = locus YDR101C, strain arx1, stronger effect = lower value
[11] = locus YDR162C, strain NBP2, stronger effect = lower value
[12] = locus YDR318W, strain mcm21, stronger effect = lower value
[13] = locus YDR388W, stronger effect = lower value
[14] = locus YDR502C, strain sam2, stronger effect = lower value
[15] = locus YEL061C, strain CIN8, stronger effect = lower value
[16] = locus YER110C, stronger effect = lower value
[17] = locus YER155C, strain BEM2, stronger effect = lower value
[18] = locus YER167W, strain BCK2, stronger effect = lower value
[19] = locus YGL078C, strain dbp3, stronger effect = lower value
[20] = locus YGL086W, strain mad1, stronger effect = lower value
[21] = locus YGL248W, strain PDE1, stronger effect = lower value
[22] = locus YGR078C, strain PAC10, stronger effect = lower value
[23] = locus YGR135W, strain pre9, stronger effect = lower value
[24] = locus YGR252W, strain gcn5, stronger effect = lower value
[25] = locus YHR030C, strain SLT2, stronger effect = lower value
[26] = locus YHR079C, strain IRE1 (second series), stronger effect = lower value
[27] = locus YHR094C, strain hxt1, stronger effect = lower value
[28] = locus YHR129C, strain ARP1, stronger effect = lower value
[29] = locus YHR200W, strain rpn10, stronger effect = lower value
[30] = locus YIL066C, strain RNR3, stronger effect = lower value
[31] = locus YIL073C, strain SPO22, stronger effect = lower value
[32] = locus YIL125W, strain kgd1, stronger effect = lower value
[33] = locus YIR030C, strain dcg1, stronger effect = lower value
[34] = locus YJL095W, strain BCK1, stronger effect = lower value
[35] = locus YJL134W, strain LCB3, stronger effect = lower value
[36] = locus YJL168C, strain set2, stronger effect = lower value
[37] = locus YJL187C, strain SWE1 (second series), stronger effect = lower value
[38] = locus YKL009W, strain mrt4, stronger effect = lower value
[39] = locus YKL068W, stronger effect = lower value
[40] = locus YKL085W, strain MDH1 (second series), stronger effect = lower value
[41] = locus YKL085W, strain MDH1, stronger effect = lower value
[42] = locus YKR001C, strain vps1, stronger effect = lower value
[43] = locus YLR039C, strain RIC1, stronger effect = lower value
[44] = locus YLR058C, strain SHM2, stronger effect = lower value
[45] = locus YLR102C, strain apc9, stronger effect = lower value
[46] = locus YLR268W, strain sec22, stronger effect = lower value
[47] = locus YLR330W, strain CHS5, stronger effect = lower value
[48] = locus YLR342W, strain FKS1 (second series), stronger effect = lower value
[49] = locus YLR371W, strain rom2, stronger effect = lower value
[50] = locus YLR418C, strain cdc73, stronger effect = lower value
[51] = locus YML016C, strain PPZ1, stronger effect = lower value
[52] = locus YML032C, strain rad52, stronger effect = lower value
[53] = locus YML124C, strain tub3, stronger effect = lower value
[54] = locus YMR078C, strain ctf18, stronger effect = lower value
[55] = locus YMR223W, strain ubp8, stronger effect = lower value
[56] = locus YMR263W, strain SAP30, stronger effect = lower value
[57] = locus YMR307W, strain GAS1, stronger effect = lower value
[58] = locus YNL067W, strain RPL9B, stronger effect = lower value
[59] = locus YNL153C, strain GIM3, stronger effect = lower value
[60] = locus YNL233W, strain BNI4, stronger effect = lower value
[61] = locus YNL250W, strain rad50, stronger effect = lower value
[62] = locus YNL271C, strain bni1, stronger effect = lower value
[63] = locus YNL298W, strain CLA4, stronger effect = lower value
[64] = locus YNL307C, strain MCK1, stronger effect = lower value
[65] = locus YNR052C, strain pop2, stronger effect = lower value
[66] = locus YOL147C, strain pex11, stronger effect = lower value
[67] = locus YOR061W, strain CKA2, stronger effect = lower value
[68] = locus YOR069W, strain VPS5, stronger effect = lower value
[69] = locus YOR136W, strain idh2, stronger effect = lower value
[70] = locus YOR144C, strain elg1, stronger effect = lower value
[71] = locus YOR184W, strain ser1, stronger effect = lower value
[72] = locus YOR316C, strain cot1, stronger effect = lower value
[73] = locus YPL055C, strain LGE1, stronger effect = lower value
[74] = locus YPR119W, strain clb2, stronger effect = lower value
[75] = locus YPR141C, strain kar3, stronger effect = lower value
[76] = locus YPR163C, strain tif3, stronger effect = lower value
[77] = locus YPR167C, strain met16, stronger effect = lower value
[78] = strain wtn01, stronger effect = lower value

Measured: normalized growth

Cc1cc(=O)c2c(o1)-c1c(cc(O)c(O)c1C(=O)O)OC2
inactive: [1] 0.96 | [2] 0.996 | [3] 1.03 | [4] 1 | [5] 0.984 | [6] 1 | [7] 1 | [8] 1.01 | [9] 1.01 | [10] 1.01 | locus YDR150W, strain NUM1, stronger effect = lower value 0.97 | [11] 0.987 | [12] 1.01 | [13] 1.01 | [14] 1.03 | [15] 1 | [16] 1.03 | [17] 1.01 | [18] 1.02 | [19] 1.02 | [20] 1.02 | [21] 0.996 | [22] 0.991 | [23] 1.02 | [24] 0.997 | [25] 1.01 | [26] 1.01 | [27] 1.02 | [28] 1.01 | [29] 1.03 | [30] 0.99 | [31] 1.05 | [32] 1.03 | [33] 1.02 | [34] 0.998 | [35] 1.01 | [36] 1.02 | [37] 1.02 | locus YJR043C, strain POL32, stronger effect = lower value 0.997 | [38] 1.03 | [39] 1.01 | [40] 1.01 | [41] 1.01 | [42] 1.02 | [43] 0.973 | [44] 1.01 | [45] 1.01 | locus YLR262C, strain YPT6, stronger effect = lower value 1.02 | [46] 1.02 | [47] 0.991 | [48] 0.966 | [49] 1.03 | [50] 1.05 | [51] 0.998 | [52] 1.01 | [53] 1.01 | [54] 1.02 | [55] 1.01 | [56] 1 | [57] 0.935 | [58] 0.987 | [59] 1 | [60] 1.02 | [61] 1.03 | [62] 1.02 | [63] 1.03 | [64] 1.02 | [65] 1.02 | locus YOL006C, strain TOP1, stronger effect = lower value 0.969 | locus YOL012C, strain htz1 0.545 | [66] 1.02 | [67] 1.01 | [68] 1 | [69] 1.03 | [70] 1.01 | [71] 1.03 | [72] 1.01 | [73] 1.01 | [74] 1.01 | [75] 1.02 | [76] 1.01 | [77] 1.03 | [78] 1.02

Cc1cc(=O)c2c(O)c3c(cc2o1)OC(C)(C)CC3
inactive: locus YAL013W, strain DEP1, stronger effect = lower value 1.01 | [1] 1.07 | [2] 1 | [3] 0.967 | [4] 1.02 | [5] 1.03 | [6] 0.989 | [7] 0.981 | [8] 0.938 | [9] 0.965 | [10] 0.975 | [11] 1.01 | [12] 0.954 | [13] 0.966 | [14] 0.971 | [15] 1 | [16] 0.967 | [17] 0.995 | [18] 0.998 | [19] 0.951 | [20] 0.983 | [21] 1 | [22] 0.998 | [23] 0.923 | [24] 0.931 | [25] 0.992 | [26] 0.962 | [27] 0.975 | [28] 0.993 | [29] 0.968 | [30] 1.01 | [31] 0.899 | [32] 0.978 | [33] 0.949 | [34] 0.972 | [35] 1 | [36] 0.969 | [37] 0.973 | [38] 0.992 | [39] 0.976 | [40] 1 | [41] 1 | locus YKL190W, strain CNB1, stronger effect = lower value 1 | [42] 0.96 | [43] 1.01 | [44] 0.994 | [45] 0.975 | [46] 0.989 | [47] 0.988 | [48] 1.08 | [49] 0.95 | [50] 0.972 | [51] 1.01 | [52] 0.963 | [53] 0.971 | [54] 0.951 | [55] 0.959 | [56] 0.973 | [57] 1.21 | [58] 0.97 | locus YNL128W, strain TEP1, stronger effect = lower value 1 | [59] 0.973 | [60] 1.02 | [61] 0.967 | [62] 0.965 | [63] 0.961 | [64] 0.982 | locus YNL322C, strain KRE1, stronger effect = lower value 0.995 | [65] 0.949 | locus YOL012C, strain htz1 0.959 | [66] 0.967 | [67] 1 | [68] 0.997 | [69] 0.997 | [70] 0.973 | [71] 1 | [72] 0.964 | [73] 1.05 | [74] 0.956 | [75] 0.946 | [76] 0.98 | [77] 0.949 | [78] 1
